Compound activity: PubChem BioAssay, National Center for Advancing Translational Sciences (NCATS)
L3MBTL1 block: blocks human L3MBTL1 | Q9Y468 | AlphaScreen L3MBTL1–H3K9me1 peptide binding | Potency, µM (series often up to 57.1 µM), for the others: at the top dose activity, negative = inhibition, hits mostly inhibitors | 230,000 tested, 0.66% active | AID 485360; further: on the % scale 0 is the no-effect control and ±100 the full control effect; nearly all actives have a fitted effect of over 60% in size
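AlphaScreen proximity signal between nickel-chelate acceptor and streptavidin donor beads (final 10 ug/mL) reports binding of 50 nM L3MBTL1 to 75 nM biotin-H3 K9me1 peptide; complex incubated with compounds 30 min at room temperature; cefsulodin titration as control.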
JMJD2A Tudor inh: inhibitors of human JMJD2A Tudor domain. AlphaScreen JMJD2A-Tudor / H3K4me3 peptide binding. Potency, µM (doses to about 114 µM), without a hit: at the highest dose activity change, negative = inhibition, hits mostly inhibitors. 390,000 tested, 4.4% active; further: on the % scale 0 is the no-effect control and ±100 the full control effect; nearly all actives have a fitted effect of over 50% in size
G9a block: blocks human histone lysine methyltransferase G9a | 350,000 tested, 8.8% active | AID 504332 | G9a H3K9 monomethylation, AlphaScreen, 2 h | Q96KQ7 | Potency, µM (top dose mostly 102 µM), without a hit: top-dose activity, negative = inhibition, hits mostly inhibitors; further: on the % scale 0 is the no-effect control and ±100 the full control effect; nearly all actives have a fitted effect of over 75% in size
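AlphaScreen detection with an anti-monomethyl H3K9 antibody quantified product after a 2 h room-temperature reaction containing 500 nM biotinylated H3K9 peptide, 20 µM SAM and 20 nM enzyme, which had been preincubated 15 min with compound.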
HP1b binding inh: blocks HP1-beta chromodomain binding to methylated histone tails; Potency, µM (top dose mostly 114 µM), for inactives: at the top dose activity change, negative = inhibition, actives largely listed as inhibitors; P83916; 390,000 tested, 0.56% active; AlphaScreen HP1-beta / biotin-H3K9me3 peptide binding; further: nearly all actives have a fitted effect of over 70% in size
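AlphaScreen: HP1-beta (50 nM) preformed 30 min with biotin-H3(1-18)K9me3 peptide (50 nM) in PBS pH 7.4, 0.01% Tween-20. Compound added for 30 min at RT, then streptavidin donor/nickel chelate acceptor beads (10 ug/mL) for 30 min.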
BAZ2B inh: inhibitors of human BAZ2B bromodomain; 360,000 tested, 4.4% active; Potency, µM (top dose mostly 114 µM), inactives show top-dose activity change, negative = inhibition, usual class: inhibitors; AlphaScreen BAZ2B-H3K14Ac peptide displacement; Q9UIF8; further: on the % scale 0 is the no-effect control and ±100 the full control effect; nearly all actives have a fitted effect of over 60% in size
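BAZ2B 50 nM plus b-H3(5-23)K14Ac 50 nM, PBS pH 7.4/0.01% Tween-20, 30 min RT; compound added (max 110 uM), 30 min RT; streptavidin donor/Ni-chelate acceptor beads 10 ug/mL final, 20 min dark; AlphaScreen read.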
* hit, by the source's call; ? = inconclusive; . = no result shown; [ ] = remark or other dose. Most compounds without a hit are left out; they make up all but 11% or so of the library. The call rests on the fitted dose curve; in most records, active means well fitted inhibition curve with a large enough effect; inconclusive means small, poorly fitted or top-dose-only effect; inactive means no such curve, though single readings can be large or run the other way. Potency means the concentration at half of the fitted maximal effect.

SMILES	L3MBTL1 block	JMJD2A Tudor inh	G9a block	HP1b binding inh	BAZ2B inh
Cc1nc(NC(=O)C23CC4CC(CC(C4)C2)C3)sc1Cc1ccc2c(c1)OCO2	-1%	?	35µM*	-2%	-36%
COc1ccc(NC(=O)CN2CCCCC2)cc1S(=O)(=O)N1CCCCC1	-1%	2.5µM*	.	?	.
CCN(CC)C(=O)c1sc(N)c(C(=O)OC(C)C)c1C	19%[11.4 µM]	-23%	11µM*	-12%	6%
O=[N+]([O-])c1ccc(N2CCN(Cc3ccc([N+](=O)[O-])o3)CC2)cc1	-5%	20µM*	?	?	32µM*
CC(=O)Nc1ccccc1-c1nc2ccc(C(=O)N3CCN(c4cccc(C)c4)C(C)C3)cc2[nH]c1=O (configuration not stated)	.	-32%	?	34%	-29%
Cc1c(Cl)cccc1-c1ccc(CNCc2ccccn2)o1	?	?	79µM*	5%	25µM*
Oc1ccc(N2CCN(C(=S)NCCc3ccccc3)CC2)cc1	-13%	?	7.1µM*	?	?
CCOc1ccc(C2c3c(ncn(-c4ccccc4)c3=N)Oc3ccc4ccccc4c32)cc1OCC (configuration not stated)	.	40µM*	.	.	.
O=C(/C=C/c1ccco1)Nc1cccnc1	-15%	-4%	.	45%	-36%
O=C(Nc1ccc(Cl)cc1)N(CCCN1CCOCC1)Cc1cccs1	.	-28%	9%	17%	-4%
O=C(OCC(=O)N1CCN(C(=O)c2ccco2)CC1)c1ccccc1NCCO	-20%	32µM*	4%[0.501 µM]	-2%	?
O=C(CCS(=O)(=O)c1ccc(F)cc1)Nc1nc(-c2ccncc2)cs1	.	-35%	7.9µM*	?	-24%
COC(=O)c1ccccc1NC(=O)Cn1nnc2sc(-c3ccccc3)cc2c1=O	.	-7%	-3%[59 µM]	30%	-22%
CCN(c1ccccc1)c1cc2ccccc2c(=O)[nH]1	.	18µM*	?	-7%[57 µM]	-21%
Cc1cc(=O)[nH]c(N/N=C/c2cccs2)n1	15%	?	-22%[59 µM]	28%	2%
CC(=O)c1c(C)[nH]c(C(=O)OCC(=O)Nc2cccc(S(=O)(=O)N(C)C)c2)c1C	0%	-23%	2%[59 µM]	49%	50µM*
COc1ccc(CCNCCC(=O)Nc2c(C)cc(C)cc2C)cc1OC	6%	-21%	5%[59 µM]	17%	-6%
C/C(=N\Nc1cc(C(F)(F)F)ccc1Cl)c1ccccc1O	0%	11%	5%[59 µM]	57%	5%
CCC(=O)N1CCc2cc(S(=O)(=O)NC(C(=O)NCc3ccc(OC)cc3)C(C)C)ccc21 (configuration not stated)	.	-14%	9%[59 µM]	28%	.
O=C(O)C1=C[C@H](c2ccc(F)cc2)C[C@H](OCCCCO)O1	.	-24%	-28%[12.7 µM]	58%	79µM*
Cc1ccn2c(Nc3ccc4c(c3)OCCO4)c(-c3ccc(C)o3)nc2c1	.	45µM*	25µM*	-7%	32µM*
CNC(=S)N(C1=NCC(c2ccc([N+](=O)[O-])cc2)S1)c1ccccc1 (configuration not stated)	.	?	35µM*	?	?
c1ccc(-n2cnc3ccccc32)cc1	.	5%	5%	52%	12%
CCOC(=O)c1sc2nc(N3CCOCC3)c3c(c2c1N)CCCC3	7%	11%	2%	56%	3%
CCCCC(=O)Nc1ccc(OCc2cc(=O)n3ccc(C)cc3n2)cc1	.	8%	18%[59 µM]	32%[57 µM]	6%
CC1CC(C)CN(CC(=O)Nc2cc(S(=O)(=O)N3CCOCC3)ccc2N2CCCC2)C1 (configuration not stated)	-4%	-15%	?	30%	-2%
CC1(C)CC2CC(C)(CN2CC(O)c2ccccc2)C1 (configuration not stated)	.	5.6µM*	22µM*	-25%	?
